Laboratory results from PubChem BioAssay (Tox21).
Several values for one entry are separate records, joined by “and”; a condition that tells them apart may be missing. Equal entries are not always repeated. Inconclusive results are not listed. Where a call stands in place of a potency, no number is given. Some compounds were tested as several samples or in several runs, with calls that do not always agree. Activity calls are given as the source filed them. Unless noted, calls follow the shape of the dose curve; as a rule, active = well fitted curve in the direction sought with a large enough effect in the repeat runs; inconclusive = weak or mixed curves; inactive = no such curve, though single readings can be large; an effect the other way counts as inactive or inconclusive.

Key:
[1] = qHTS assay to identify small molecule antagonists of the glucocorticoid receptor (GR) signaling pathway - cell viability counter screen (AID 720693); also: nearly all actives have a fitted effect of over 55% in size; also: potency is read from the fitted curve at half-maximal effect
[2] = qHTS assay for identifying genotoxic compounds that show differential cytotoxicity against isogenic chicken DT40 cell lines with known DNA damage response pathways - wild type cell line (AID 743012); also: nearly all actives have a fitted effect of over 60% in size; also: potency is read from the fitted curve at half-maximal effect
In short: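 300 wt DT40 cells/well; cpd (DMSO) pintool-transferred after ~0.5 h at 37 C/5% CO2; 40 h incubation; CellTiter-Glo added, 30 min RT; luminescence read.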

[3] = qHTS assay for identifying genotoxic compounds that show differential cytotoxicity against isogenic chicken DT40 cell lines with known DNA damage response pathways - Rev3 mutant cell line (AID 743014); also: nearly all actives have a fitted effect of over 55% in size; also: potency is read from the fitted curve at half-maximal effect
[4] = qHTS assay to identify small molecule antagonists of the androgen receptor (AR) signaling pathway - cell viability counter screen (AID 743033; also: nearly all actives have a fitted effect of over 45% in size; also: potency is read from the fitted curve at half-maximal effect)
[5] = qHTS assay to identify small molecule antagonists of the androgen receptor (AR) signaling pathway using the MDA cell line - cell viability counter screen (AID 743041; also: nearly all actives have a fitted effect of over 45% in size; also: potency is read from the fitted curve at half-maximal effect)
In short: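 qHTS viability read-out; MDA-kb2 AR-luc; R1881-stimulated; 16 h exposure at 37C, 0% CO2; CellTiter-Fluor, 30 min; fluorescence intensity.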

[6] = qHTS assay for identifying genotoxic compounds that show differential cytotoxicity against isogenic chicken DT40 cell lines with known DNA damage response pathways - Rad54/Ku70 mutant cell line (AID 743015); also: nearly all actives have a fitted effect of over 60% in size; also: potency is read from the fitted curve at half-maximal effect
[7] = target: Androgen receptor (Homo sapiens) (UniProt P10275); test: qHTS assay to identify small molecule agonists of the androgen receptor (AR) signaling pathway (AID 743036; active = well fitted activation curve with a large enough effect in the signal ratio in the repeat runs, with a control signal flat, not every such curve was filed as active; the % refers to the signal ratio)
Sequence of Androgen receptor (Homo sapiens) (P10275 whole entry, looked up): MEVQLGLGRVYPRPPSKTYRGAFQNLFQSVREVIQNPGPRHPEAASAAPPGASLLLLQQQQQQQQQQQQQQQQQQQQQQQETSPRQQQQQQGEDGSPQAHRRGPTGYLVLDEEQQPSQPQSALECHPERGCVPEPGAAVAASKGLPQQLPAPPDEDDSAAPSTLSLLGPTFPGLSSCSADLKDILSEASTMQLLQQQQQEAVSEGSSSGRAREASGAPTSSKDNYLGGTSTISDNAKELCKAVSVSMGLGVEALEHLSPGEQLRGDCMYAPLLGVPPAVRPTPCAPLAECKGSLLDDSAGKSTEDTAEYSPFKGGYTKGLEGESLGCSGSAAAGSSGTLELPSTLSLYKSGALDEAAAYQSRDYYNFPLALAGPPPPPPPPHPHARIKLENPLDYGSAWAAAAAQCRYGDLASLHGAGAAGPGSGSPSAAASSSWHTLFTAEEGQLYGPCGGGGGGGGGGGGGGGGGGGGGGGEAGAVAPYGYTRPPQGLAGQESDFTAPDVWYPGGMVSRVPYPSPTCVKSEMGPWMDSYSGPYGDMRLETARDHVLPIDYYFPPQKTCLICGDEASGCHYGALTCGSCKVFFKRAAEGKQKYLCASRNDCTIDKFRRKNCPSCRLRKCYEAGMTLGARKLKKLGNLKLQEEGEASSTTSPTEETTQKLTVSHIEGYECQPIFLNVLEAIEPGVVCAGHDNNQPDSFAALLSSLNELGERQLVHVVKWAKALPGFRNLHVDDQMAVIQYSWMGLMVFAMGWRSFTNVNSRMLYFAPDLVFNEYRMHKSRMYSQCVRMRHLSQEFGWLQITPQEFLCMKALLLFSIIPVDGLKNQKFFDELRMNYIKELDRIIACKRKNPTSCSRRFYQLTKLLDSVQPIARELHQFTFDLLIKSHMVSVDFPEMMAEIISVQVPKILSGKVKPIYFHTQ
In short: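 AR-UAS-bla HEK293 cells, plated 4 h before dosing, were treated with compound for 16 h at 37C. beta-Lactamase reporter read after 2 h with LiveBLAzer B/G FRET substrate at room temperature.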

[8] = target: Androgen receptor (Homo sapiens) (UniProt P10275); test: qHTS assay to identify small molecule agonists of the androgen receptor (AR) signaling pathway using the MDA cell line (AID 743040; also: nearly all actives have a fitted effect of over 20% in size); settings: MDA-kb2 AR-luc cells, MMTV luciferase, 16 h, stronger effect = higher value
In short: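 Agonist activity is measured as luciferase luminescence in human MDA-kb2 cells whose MMTV reporter responds to both AR and GR. Compounds in DMSO incubate 16 h at 37C, 0% CO2, and ONE-Glo is read after 30 min.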

[9] = target: Androgen receptor (Homo sapiens) (UniProt P10275); test: qHTS assay to identify small molecule antagonists of the androgen receptor (AR) signaling pathway using the MDA cell line (AID 743042; also: nearly all actives have a fitted effect of over 55% in size; also: potency is read from the fitted curve at half-maximal effect)
In short: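 MDA-kb2 cells (human breast carcinoma, stably carrying an MMTV-luciferase reporter responsive to AR and GR) were plated at 3,000 cells/well and preincubated 5 hr at 37C, then given compound plus R1881 agonist for 16 h. ONE-Glo luminescence was read.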

[10] = target: Androgen receptor (Homo sapiens) (UniProt P10275); test: qHTS assay to identify small molecule antagonists of the androgen receptor (AR) signaling pathway (AID 743035; active = well fitted inhibition curve with a large enough effect in the signal ratio in the repeat runs, not every such curve was filed as active; the % refers to the signal ratio; also: potency is read from the fitted curve at half-maximal effect)
In short: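 In this cell-based reporter screen, compounds were tested in concentration series against R1881-activated HEK293 cells expressing beta-lactamase under UAS control; after 16 h at 37C, FRET substrate was added and fluorescence read 2 h later.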

Row | SMILES | Potency [1] | Potency [2] | Potency [3] | Potency [4] | Potency [5] | Potency [6] | Potency [7] | activity change ([8]; at 70.3 µM (top of the series)) | activity change ([8]; at 95 µM (top of the series)) | Potency [9] | Potency [10]
1 | CC(C)(C#N)N=NC(C)(C)C#N | inactive | inactive | inactive | inactive | inactive |  |  |  |  |  | 
2 | C=C(C)C#N | inactive | inactive | inactive | inactive | inactive | inactive |  |  |  |  | 
3 | CNC(=O)CSP(=S)(OC)OC | inactive |  | inactive | inactive |  | inactive |  |  |  |  | 
4 | C[C@]12CCC(=O)C=C1CC[C@@H]1[C@@H]2CC[C@@]2(C)[C@H]1CC[C@]2(C)O | 15.5 µM (active) | 29.8 µM (active) and 26.6 µM (active) and 21.7 µM (active) | 26.6 µM (active) and 29.8 µM (active) and 26 µM (active) | inactive | inactive | 29.8 µM (active) and 26.6 µM (active) and 26.7 µM (active) |  |  |  |  | 
5 | CCCCOCCOC(C)=O | inactive | inactive | inactive | inactive | inactive | inactive |  |  |  |  | 
6 | CNC(=O)Oc1cccc2c1OC(C)(C)C2 | inactive | inactive | inactive and 24.3 µM (active) | inactive | inactive |  | inactive | 1.41% (inactive) | 1.74% (inactive) | inactive | 
7 | COc1ccc(CO)cc1 | inactive | inactive | inactive | inactive | inactive |  |  |  |  |  | 
8 | COP(=S)(OC)SCn1nnc2ccccc2c1=O | inactive | 43.3 µM (active) | 60 µM (active) and 61.1 µM (active) | inactive | inactive |  | inactive | -2.47% (inactive) and -4.42% (inactive) |  |  | inactive
9 | CCOP(=S)(OCC)OP(=S)(OCC)OCC | inactive | inactive | inactive | inactive |  |  | inactive | -0.0098% (inactive) |  | inactive | inactive
10 | CCOP(=S)(OCC)SCSC(C)(C)C | inactive | inactive | inactive | inactive | inactive |  |  |  |  |  | 
11 | CC(C)=CC1C(C(=O)OCc2cccc(Oc3ccccc3)c2)C1(C)C (stereo not given) | inactive |  | inactive | inactive |  | inactive |  |  |  |  | 
12 | O=NN(c1ccccc1)c1ccccc1 | inactive |  | inactive | inactive |  | inactive |  |  |  |  | 
13 | ClCC(Cl)CCl | inactive | inactive | inactive | inactive |  |  |  |  |  |  | 
14 | CCCCOC(=O)COC(=O)c1ccccc1C(=O)OCCCC | inactive | inactive | inactive | inactive | inactive | inactive |  |  |  |  | 
15 | c1ccc(C2CO2)cc1 (stereo not given) | inactive | inactive | inactive | inactive | inactive |  |  |  |  |  | 
16 | COP(=S)(OC)Oc1ccc(Sc2ccc(OP(=S)(OC)OC)cc2)cc1 | inactive | 29.8 µM (active) and 68.6 µM (active) |  |  |  |  | inactive | -9.3% (inactive) and -9.83% (inactive) |  | 61.1 µM (active) | 54.9 µM (active)
17 | CC(C)COC(=O)c1ccccc1C(=O)OCC(C)C | inactive | 27.3 µM (active) |  | inactive |  |  |  |  |  |  | 
18 | Cc1ccc(N=CN(C)C=Nc2ccc(C)cc2C)c(C)c1 | inactive | inactive and 30.6 µM (active) | inactive and 38.5 µM (active) | inactive | inactive |  |  |  |  |  | 
19 | N#Cc1c(Cl)c(Cl)c(Cl)c(C#N)c1Cl | 21.5 µM (active) and 21.9 µM (active) | 268 nM (active) and 122 nM (active) | 213 nM (active) and 172 nM (active) | 2.41 µM (active) and 1.55 µM (active) | 4.76 µM (active) and 6.11 µM (active) |  |  |  |  |  | 
20 | CCOC(=O)c1ccccc1N | inactive | inactive | inactive | inactive | inactive |  |  |  |  |  | 
21 | NC(=O)CN1CCCC1=O | inactive | inactive | inactive | inactive | inactive |  |  |  |  |  | 
22 | O=[N+]([O-])/N=C1\NCCN1Cc1ccc(Cl)nc1 | inactive | inactive | inactive and 8.41 µM (active) | inactive |  |  | inactive | 0.161% (inactive) and 4.01% (inactive) and 0.695% (inactive) |  | inactive | inactive
23 | ClCc1ccccn1 | inactive | inactive | inactive | inactive | inactive | inactive |  |  |  |  | 
24 | O=S(=O)(O)C(F)(F)C(F)(F)C(F)(F)C(F)(F)C(F)(F)C(F)(F)C(F)(F)C(F)(F)F | inactive | inactive and 54.5 µM (active) | 61.1 µM (active) and 48.6 µM (active) | inactive | inactive |  |  |  |  |  | 
25 | OC(c1ccc(Cl)cc1)(c1cncnc1)c1ccccc1Cl (stereo not given) | inactive | 10.9 µM (active) | 35 µM (active) and 6.86 µM (active) |  | inactive | 49.4 µM (active) and 6.11 µM (active) |  |  |  |  | 
26 | COC(=O)Nc1nc2ccccc2[nH]1 | inactive | 9.69 µM (active) and 8.63 µM (active) | 6.11 µM (active) and 6.86 µM (active) | inactive | inactive |  |  | 0.968% (inactive) and 4.32% (inactive) |  | inactive | 
